# From article PMC7862700, “An all-to-all approach to the identification of sequence-specific readers for epigenetic DNA modifications on cytosine”
# Tests used:
# Test in all cases: DAPPL (digital affinity profiling via proximity ligation, sequencing); 10 mM Tris-HCl pH 7.5, 50 mM NaCl, 1 mM DTT, 4% glycerol, room temperature, 30 min; GST-TFs on glutathione beads, 16-mer random dsDNA library, 0.1% formaldehyde crosslink after washing; high values mean tight binding
# FLI1 = target: T1, FLI1 (Homo sapiens, UniProt Q01543 1-452); conditions: protein: recombinant; tags: N-terminal GST; dsDNA, one strand shown
# T1 sequence: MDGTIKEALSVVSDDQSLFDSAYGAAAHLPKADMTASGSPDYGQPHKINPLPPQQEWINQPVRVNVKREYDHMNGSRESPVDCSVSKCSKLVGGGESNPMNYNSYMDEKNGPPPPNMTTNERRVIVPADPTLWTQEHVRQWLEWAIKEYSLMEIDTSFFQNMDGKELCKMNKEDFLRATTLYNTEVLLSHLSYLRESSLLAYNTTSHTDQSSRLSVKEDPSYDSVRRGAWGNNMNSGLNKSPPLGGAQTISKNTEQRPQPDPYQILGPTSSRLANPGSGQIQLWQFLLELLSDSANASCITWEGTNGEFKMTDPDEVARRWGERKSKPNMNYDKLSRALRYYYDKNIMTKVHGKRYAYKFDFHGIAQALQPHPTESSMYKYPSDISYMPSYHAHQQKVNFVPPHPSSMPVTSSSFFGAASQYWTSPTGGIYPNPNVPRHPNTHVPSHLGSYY
# How it was run: (§1)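 Human transcription factors fused to GST were expressed in yeast, captured on glutathione beads, given DNA barcodes and pooled with a GST-only negative control. Pools were incubated with 200 nmole of a 16-mer random double-stranded DNA library in Tris/NaCl/DTT/glycerol buffer at room temperature for 30 min. They were then washed, crosslinked with 0.1% formaldehyde, proximity-ligated (BsaI/T4 ligase, 1 h, 37 °C), PCR-amplified and sequenced on an Illumina NextSeq500. Binding signal is each 6-mer's read frequency for a factor divided by its frequency for the GST control.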
# ELK1 = target: T2, ELK1 (Homo sapiens, UniProt P19419 1-428); conditions: protein: recombinant; tags: N-terminal GST; dsDNA, one strand shown
# T2 sequence: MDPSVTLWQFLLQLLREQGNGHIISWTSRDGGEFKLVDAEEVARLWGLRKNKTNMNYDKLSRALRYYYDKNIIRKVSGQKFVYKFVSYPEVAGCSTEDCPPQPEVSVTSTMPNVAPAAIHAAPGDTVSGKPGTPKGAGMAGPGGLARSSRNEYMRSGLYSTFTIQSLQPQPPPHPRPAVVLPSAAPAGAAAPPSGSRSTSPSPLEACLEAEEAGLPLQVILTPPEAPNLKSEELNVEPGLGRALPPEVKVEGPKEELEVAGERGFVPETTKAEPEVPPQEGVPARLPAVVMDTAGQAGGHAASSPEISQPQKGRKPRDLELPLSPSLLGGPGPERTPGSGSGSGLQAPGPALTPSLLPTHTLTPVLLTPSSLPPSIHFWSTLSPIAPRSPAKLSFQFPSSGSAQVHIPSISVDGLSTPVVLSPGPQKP
# How it was run: as §1
# GABPA = target: T3, GABPA (Homo sapiens, UniProt Q06546 1-454); conditions: protein: recombinant; tags: N-terminal GST; dsDNA, one strand shown
# T3 sequence: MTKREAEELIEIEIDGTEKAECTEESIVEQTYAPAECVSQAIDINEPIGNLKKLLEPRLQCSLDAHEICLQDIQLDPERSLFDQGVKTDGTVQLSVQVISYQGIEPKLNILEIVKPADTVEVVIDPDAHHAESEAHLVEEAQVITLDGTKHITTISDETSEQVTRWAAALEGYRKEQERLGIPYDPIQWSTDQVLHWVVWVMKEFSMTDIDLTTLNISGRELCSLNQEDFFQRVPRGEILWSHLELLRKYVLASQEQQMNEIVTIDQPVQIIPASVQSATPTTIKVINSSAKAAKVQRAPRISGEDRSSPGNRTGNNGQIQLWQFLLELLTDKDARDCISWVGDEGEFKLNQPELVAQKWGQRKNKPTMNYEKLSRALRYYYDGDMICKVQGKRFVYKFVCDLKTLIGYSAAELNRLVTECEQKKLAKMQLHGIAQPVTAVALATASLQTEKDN
# How it was run: as §1
# ERG = target: T4, ERG (Homo sapiens, UniProt P11308 1-479); conditions: protein: recombinant; tags: N-terminal GST; dsDNA, one strand shown
# T4 sequence: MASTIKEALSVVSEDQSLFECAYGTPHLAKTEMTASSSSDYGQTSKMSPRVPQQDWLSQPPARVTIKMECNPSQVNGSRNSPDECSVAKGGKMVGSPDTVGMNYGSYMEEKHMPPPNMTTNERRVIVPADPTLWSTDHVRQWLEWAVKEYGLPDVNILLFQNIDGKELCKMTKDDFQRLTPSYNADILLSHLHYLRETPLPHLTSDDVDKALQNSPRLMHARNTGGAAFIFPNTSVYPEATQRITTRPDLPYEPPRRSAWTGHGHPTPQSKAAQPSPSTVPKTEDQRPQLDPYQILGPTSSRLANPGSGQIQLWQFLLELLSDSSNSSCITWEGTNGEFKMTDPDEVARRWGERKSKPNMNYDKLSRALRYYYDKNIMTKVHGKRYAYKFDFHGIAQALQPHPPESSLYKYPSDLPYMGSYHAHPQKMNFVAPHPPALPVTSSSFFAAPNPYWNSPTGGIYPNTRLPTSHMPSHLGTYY
# How it was run: as §1
# ELF1 = ELF1 (Homo sapiens, UniProt P32519 1-619); conditions: protein: recombinant; tags: N-terminal GST; dsDNA, one strand shown
# Sequence of ELF1 (P32519 whole entry): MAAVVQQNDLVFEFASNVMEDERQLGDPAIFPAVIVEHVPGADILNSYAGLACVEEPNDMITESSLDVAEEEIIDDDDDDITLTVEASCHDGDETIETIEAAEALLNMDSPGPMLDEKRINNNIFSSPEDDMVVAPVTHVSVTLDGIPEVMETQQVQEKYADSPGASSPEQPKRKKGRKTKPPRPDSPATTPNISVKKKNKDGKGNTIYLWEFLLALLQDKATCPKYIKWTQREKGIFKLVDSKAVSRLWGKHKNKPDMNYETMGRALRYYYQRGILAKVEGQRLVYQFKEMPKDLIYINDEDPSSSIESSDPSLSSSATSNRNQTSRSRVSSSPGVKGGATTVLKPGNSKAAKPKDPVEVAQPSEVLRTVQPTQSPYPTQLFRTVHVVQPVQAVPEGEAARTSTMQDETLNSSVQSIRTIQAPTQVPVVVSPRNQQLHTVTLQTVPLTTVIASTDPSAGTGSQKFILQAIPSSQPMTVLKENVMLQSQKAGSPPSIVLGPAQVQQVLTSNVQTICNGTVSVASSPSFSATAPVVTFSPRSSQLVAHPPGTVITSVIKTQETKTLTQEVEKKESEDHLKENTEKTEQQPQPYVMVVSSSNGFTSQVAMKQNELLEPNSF
# How it was run: as §1
# EHF = target: T5, EHF (Homo sapiens, UniProt Q9NZC4 1-300); conditions: protein: recombinant; tags: N-terminal GST; dsDNA, one strand shown
# T5 sequence: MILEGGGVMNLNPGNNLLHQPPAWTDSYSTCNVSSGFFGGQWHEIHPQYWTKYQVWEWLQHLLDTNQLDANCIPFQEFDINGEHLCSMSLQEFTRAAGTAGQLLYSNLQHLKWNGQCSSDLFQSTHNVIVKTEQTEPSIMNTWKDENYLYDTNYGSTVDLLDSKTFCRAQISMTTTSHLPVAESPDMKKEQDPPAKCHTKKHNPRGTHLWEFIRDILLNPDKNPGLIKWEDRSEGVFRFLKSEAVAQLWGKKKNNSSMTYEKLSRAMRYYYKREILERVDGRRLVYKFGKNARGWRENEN
# How it was run: as §1
# SPI1 = SPI1 (Homo sapiens, UniProt P17947 1-270); conditions: protein: recombinant; tags: N-terminal GST; dsDNA, one strand shown
# How it was run: as §1
# SPIB = SPIB (Homo sapiens, UniProt Q01892 1-262); conditions: protein: recombinant; tags: N-terminal GST; dsDNA, one strand shown
# Sequence of SPIB (Q01892 whole entry): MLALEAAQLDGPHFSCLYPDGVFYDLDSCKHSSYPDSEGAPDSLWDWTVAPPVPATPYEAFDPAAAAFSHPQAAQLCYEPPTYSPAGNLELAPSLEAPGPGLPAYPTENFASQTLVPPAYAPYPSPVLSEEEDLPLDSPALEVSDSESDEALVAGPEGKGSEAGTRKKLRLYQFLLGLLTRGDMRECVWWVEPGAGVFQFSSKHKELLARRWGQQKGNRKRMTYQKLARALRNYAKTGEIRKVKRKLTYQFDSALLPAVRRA
# How it was run: as §1
# ELK3 = target: T6, ELK3 (Homo sapiens, UniProt P41970 1-407); conditions: protein: recombinant; tags: N-terminal GST; dsDNA, one strand shown
# T6 sequence: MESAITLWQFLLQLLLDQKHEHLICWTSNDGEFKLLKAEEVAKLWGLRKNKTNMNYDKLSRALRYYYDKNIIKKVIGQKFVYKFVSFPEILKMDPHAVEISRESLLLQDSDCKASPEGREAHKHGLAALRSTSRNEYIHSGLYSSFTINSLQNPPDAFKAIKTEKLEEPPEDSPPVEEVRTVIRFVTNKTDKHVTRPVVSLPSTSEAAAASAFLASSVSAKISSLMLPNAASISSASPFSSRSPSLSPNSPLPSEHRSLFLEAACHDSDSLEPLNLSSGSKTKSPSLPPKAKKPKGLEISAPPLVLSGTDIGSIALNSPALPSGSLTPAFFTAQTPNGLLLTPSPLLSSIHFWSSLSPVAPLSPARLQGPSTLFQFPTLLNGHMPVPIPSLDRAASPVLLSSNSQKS
# How it was run: as §1
# FEV = target: T7, FEV (Homo sapiens, UniProt Q99581 1-238); conditions: protein: recombinant; tags: N-terminal GST; dsDNA, one strand shown
# T7 sequence: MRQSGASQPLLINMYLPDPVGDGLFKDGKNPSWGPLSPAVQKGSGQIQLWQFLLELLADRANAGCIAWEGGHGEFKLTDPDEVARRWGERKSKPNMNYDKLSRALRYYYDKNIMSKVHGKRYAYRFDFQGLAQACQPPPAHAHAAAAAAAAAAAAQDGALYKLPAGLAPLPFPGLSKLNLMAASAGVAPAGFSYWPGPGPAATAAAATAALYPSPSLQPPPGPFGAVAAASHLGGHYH
# How it was run: as §1
# ETV5 = ETV5 (Homo sapiens, UniProt P41161 1-510); conditions: protein: recombinant; tags: N-terminal GST; dsDNA, one strand shown
# Sequence of ETV5 (P41161 whole entry): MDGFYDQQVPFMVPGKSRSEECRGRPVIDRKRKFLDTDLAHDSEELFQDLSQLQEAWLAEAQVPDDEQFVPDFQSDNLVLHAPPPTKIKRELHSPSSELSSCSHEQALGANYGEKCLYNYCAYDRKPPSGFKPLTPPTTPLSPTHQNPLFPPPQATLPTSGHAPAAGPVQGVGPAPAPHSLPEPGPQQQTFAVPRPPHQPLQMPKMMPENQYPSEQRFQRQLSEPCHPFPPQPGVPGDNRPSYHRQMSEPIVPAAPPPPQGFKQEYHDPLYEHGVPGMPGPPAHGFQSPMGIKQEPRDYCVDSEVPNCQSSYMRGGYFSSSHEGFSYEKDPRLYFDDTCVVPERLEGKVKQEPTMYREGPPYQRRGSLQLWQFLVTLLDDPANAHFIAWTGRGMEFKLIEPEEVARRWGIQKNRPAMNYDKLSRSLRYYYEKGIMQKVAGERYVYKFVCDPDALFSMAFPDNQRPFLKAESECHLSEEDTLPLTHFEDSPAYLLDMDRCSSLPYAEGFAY
# How it was run: as §1
# HSF1 = HSF1 (Homo sapiens, UniProt Q00613 1-529); conditions: protein: recombinant; tags: N-terminal GST; chain copies: 3; dsDNA, one strand shown
# Sequence of HSF1 (Q00613 whole entry): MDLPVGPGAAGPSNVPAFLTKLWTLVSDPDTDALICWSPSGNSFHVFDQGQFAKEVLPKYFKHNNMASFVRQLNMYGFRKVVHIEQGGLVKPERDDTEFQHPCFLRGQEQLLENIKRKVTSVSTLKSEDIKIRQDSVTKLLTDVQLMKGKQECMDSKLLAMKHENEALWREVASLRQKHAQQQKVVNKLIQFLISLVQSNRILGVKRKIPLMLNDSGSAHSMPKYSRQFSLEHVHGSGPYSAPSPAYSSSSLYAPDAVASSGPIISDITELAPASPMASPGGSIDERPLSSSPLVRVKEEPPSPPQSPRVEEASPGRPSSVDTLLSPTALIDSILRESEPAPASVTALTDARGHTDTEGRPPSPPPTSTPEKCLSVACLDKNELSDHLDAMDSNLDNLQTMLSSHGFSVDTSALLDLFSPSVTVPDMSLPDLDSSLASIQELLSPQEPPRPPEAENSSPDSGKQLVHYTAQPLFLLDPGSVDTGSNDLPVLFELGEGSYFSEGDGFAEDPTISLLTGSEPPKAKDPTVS
# How it was run: as §1
# SPIC = target: T8, SPIC (Homo sapiens, UniProt Q8N5J4 1-248); conditions: protein: recombinant; tags: N-terminal GST; dsDNA, one strand shown
# T8 sequence: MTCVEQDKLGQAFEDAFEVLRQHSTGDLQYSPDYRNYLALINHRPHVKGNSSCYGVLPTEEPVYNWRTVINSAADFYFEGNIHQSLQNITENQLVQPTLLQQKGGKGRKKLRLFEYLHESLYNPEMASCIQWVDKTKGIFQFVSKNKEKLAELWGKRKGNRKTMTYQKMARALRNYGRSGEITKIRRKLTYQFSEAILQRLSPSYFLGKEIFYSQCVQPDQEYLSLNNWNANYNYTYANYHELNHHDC
# How it was run: as §1
# ELF4 = ELF4 (Homo sapiens, UniProt Q99607 1-663); conditions: protein: recombinant; tags: N-terminal GST; dsDNA, one strand shown
# Sequence of ELF4 (Q99607 whole entry): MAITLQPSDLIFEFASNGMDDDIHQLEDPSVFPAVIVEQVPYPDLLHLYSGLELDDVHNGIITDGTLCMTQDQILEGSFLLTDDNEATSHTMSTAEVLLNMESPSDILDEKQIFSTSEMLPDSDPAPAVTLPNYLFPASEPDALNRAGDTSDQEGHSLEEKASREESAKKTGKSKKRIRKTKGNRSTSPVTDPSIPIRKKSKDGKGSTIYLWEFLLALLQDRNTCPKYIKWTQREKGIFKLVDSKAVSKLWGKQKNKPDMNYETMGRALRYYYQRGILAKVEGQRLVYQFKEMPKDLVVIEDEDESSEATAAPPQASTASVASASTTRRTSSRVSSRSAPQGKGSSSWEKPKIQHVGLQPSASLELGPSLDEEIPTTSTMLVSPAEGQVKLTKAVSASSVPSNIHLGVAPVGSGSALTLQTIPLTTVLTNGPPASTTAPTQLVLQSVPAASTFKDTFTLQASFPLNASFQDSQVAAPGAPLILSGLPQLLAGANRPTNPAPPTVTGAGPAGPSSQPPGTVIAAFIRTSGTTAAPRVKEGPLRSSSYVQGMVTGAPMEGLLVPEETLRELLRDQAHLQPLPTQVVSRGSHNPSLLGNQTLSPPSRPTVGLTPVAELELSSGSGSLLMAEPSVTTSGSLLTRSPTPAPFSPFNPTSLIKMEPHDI
# How it was run: as §1
# ELK4 = target: T9, ELK4 (Homo sapiens, UniProt P28324-2 1-405); conditions: protein: recombinant; tags: N-terminal GST; dsDNA, one strand shown
# T9 sequence: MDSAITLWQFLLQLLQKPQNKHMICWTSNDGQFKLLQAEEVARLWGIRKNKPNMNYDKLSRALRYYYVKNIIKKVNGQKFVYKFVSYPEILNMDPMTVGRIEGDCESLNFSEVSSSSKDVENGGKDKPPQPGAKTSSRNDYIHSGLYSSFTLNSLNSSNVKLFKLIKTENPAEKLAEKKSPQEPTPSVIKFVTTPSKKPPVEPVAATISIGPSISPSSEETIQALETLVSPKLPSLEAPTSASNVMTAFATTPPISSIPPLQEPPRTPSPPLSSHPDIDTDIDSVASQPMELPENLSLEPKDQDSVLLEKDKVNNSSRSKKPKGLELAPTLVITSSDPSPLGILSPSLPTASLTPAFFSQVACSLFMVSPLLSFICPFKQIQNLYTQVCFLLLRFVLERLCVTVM
# How it was run: as §1
# ETV2 = target: T10, ETV2 (Homo sapiens, UniProt O00321 1-342); conditions: protein: recombinant; tags: N-terminal GST; dsDNA, one strand shown
# T10 sequence: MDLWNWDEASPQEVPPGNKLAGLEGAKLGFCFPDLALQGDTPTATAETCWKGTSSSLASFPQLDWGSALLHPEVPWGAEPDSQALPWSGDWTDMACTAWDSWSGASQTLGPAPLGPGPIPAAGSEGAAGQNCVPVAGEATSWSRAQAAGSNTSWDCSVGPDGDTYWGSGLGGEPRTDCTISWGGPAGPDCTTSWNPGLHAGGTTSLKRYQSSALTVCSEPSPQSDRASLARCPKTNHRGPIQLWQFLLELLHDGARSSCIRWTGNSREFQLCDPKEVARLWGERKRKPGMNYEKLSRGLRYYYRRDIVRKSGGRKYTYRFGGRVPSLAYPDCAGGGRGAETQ
# How it was run: as §1
# ELF3 = target: T11, ELF3 (Homo sapiens, UniProt P78545 1-371); conditions: protein: recombinant; tags: N-terminal GST; dsDNA, one strand shown
# T11 sequence: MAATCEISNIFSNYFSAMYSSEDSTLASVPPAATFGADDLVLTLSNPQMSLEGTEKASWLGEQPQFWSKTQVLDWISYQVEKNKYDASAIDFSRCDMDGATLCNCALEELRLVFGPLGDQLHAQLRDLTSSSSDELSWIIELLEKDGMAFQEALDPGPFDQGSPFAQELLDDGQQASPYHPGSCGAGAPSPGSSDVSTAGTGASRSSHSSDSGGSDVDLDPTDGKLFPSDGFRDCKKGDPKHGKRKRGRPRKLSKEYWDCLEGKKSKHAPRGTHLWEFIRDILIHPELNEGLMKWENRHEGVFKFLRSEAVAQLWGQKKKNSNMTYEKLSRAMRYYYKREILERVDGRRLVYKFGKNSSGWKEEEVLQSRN
# How it was run: as §1
# CRX = CRX (Homo sapiens, UniProt O43186 1-299); conditions: protein: recombinant; tags: N-terminal GST; dsDNA, one strand shown
# Sequence of CRX (O43186 whole entry): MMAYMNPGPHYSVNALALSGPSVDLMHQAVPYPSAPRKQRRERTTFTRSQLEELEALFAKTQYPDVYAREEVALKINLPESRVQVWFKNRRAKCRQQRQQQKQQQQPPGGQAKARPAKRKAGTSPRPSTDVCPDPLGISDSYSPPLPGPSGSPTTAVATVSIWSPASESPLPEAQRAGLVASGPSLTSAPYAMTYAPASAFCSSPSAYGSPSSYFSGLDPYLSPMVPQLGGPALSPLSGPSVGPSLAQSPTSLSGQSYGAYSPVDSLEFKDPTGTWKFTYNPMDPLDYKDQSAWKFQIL
# How it was run: as §1
# ETV1 = ETV1 (Homo sapiens, UniProt P50549 1-477); conditions: protein: recombinant; tags: N-terminal GST; dsDNA, one strand shown
# Sequence of ETV1 (P50549 whole entry): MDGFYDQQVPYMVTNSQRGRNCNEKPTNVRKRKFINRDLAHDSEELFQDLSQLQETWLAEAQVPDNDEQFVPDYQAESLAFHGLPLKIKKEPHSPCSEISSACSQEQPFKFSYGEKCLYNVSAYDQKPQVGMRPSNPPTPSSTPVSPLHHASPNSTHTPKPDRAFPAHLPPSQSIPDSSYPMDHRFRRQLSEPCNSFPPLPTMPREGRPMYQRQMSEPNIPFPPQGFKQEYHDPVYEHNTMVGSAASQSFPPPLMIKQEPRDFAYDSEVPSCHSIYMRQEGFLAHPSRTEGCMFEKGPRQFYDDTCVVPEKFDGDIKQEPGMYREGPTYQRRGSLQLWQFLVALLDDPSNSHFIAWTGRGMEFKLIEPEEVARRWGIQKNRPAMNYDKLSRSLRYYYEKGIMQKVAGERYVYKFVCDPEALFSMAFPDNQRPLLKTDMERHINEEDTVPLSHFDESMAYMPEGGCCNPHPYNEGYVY
# How it was run: as §1
sequence,measurement,setting,value
TATCGA,binding signal,FLI1,"1.36 fold enrichment (6-mer frequency, TF over GST control)"
same,binding signal,ELK1,"1.28 fold enrichment (6-mer frequency, TF over GST control)"
same,binding signal,GABPA,"1.32 fold enrichment (6-mer frequency, TF over GST control)"
same,binding signal,ERG,"1.36 fold enrichment (6-mer frequency, TF over GST control)"
same,binding signal,ELF1,"1.36 fold enrichment (6-mer frequency, TF over GST control)"
same,binding signal,EHF,"1.35 fold enrichment (6-mer frequency, TF over GST control)"
same,binding signal,SPI1,"1.34 fold enrichment (6-mer frequency, TF over GST control)"
same,binding signal,SPIB,"1.25 fold enrichment (6-mer frequency, TF over GST control)"
same,binding signal,ELK3,"1.34 fold enrichment (6-mer frequency, TF over GST control)"
same,binding signal,FEV,"1.2 fold enrichment (6-mer frequency, TF over GST control)"
same,binding signal,ETV5,"1.29 fold enrichment (6-mer frequency, TF over GST control)"
same,binding signal,HSF1,"1.83 fold enrichment (6-mer frequency, TF over GST control)"
same,binding signal,SPIC,"1.28 fold enrichment (6-mer frequency, TF over GST control)"
same,binding signal,ELF4,"1.34 fold enrichment (6-mer frequency, TF over GST control)"
same,binding signal,ELK4,"1.37 fold enrichment (6-mer frequency, TF over GST control)"
same,binding signal,ETV2,"1.44 fold enrichment (6-mer frequency, TF over GST control)"
same,binding signal,ELF3,"1.55 fold enrichment (6-mer frequency, TF over GST control)"
same,binding signal,CRX,"1.59 fold enrichment (6-mer frequency, TF over GST control)"
same,binding signal,ETV1,"1.31 fold enrichment (6-mer frequency, TF over GST control)"
